Assay outcomes from PubChem BioAssay.
Sampled rows, rich in hits. Any-hit rate of the full collection: about 6%.
D1 agonist – Allosteric Agonists of the Human D1 Dopamine Receptor: qHTS; activation, % at 2 µM; AID 504660, 2011; actives 1% (n = 360,000); HEK293 T-REx D1 cells, calcium flux, agonist mode; in the data active = activation above about 30%
Target sequence (P21728 whole entry, looked up): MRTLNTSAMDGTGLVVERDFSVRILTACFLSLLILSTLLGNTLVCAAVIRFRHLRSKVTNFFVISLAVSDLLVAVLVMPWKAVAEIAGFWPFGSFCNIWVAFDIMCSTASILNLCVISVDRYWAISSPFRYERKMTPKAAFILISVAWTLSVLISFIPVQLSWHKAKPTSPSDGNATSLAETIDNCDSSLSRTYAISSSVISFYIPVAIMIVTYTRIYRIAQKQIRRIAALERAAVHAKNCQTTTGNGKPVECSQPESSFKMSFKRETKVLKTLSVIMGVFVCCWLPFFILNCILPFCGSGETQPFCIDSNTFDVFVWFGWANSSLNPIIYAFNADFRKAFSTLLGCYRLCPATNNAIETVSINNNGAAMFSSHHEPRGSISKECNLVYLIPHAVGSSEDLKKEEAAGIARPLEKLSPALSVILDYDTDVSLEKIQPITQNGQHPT
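Agonism was scored from calcium flux recorded over 180 s (1 read/s) after pintool compound addition, following a 10-cycle baseline. Cells were inducible force-coupled HEK293 TREx D1, plated overnight at 30 C and loaded with no-wash calcium dye.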
DRD3 antagonist – qHTS of D3 Dopamine Receptor Antagonist: qHTS | D(3) dopamine receptor (Homo sapiens), P35462 | D3R cells, DiscoveRx beta-arrestin luminescence, antagonist mode; stronger effect = lower value | max response, negative = inhibition, % | actives 2.5% (n = 360,000) | AID 652054, 2013; in the data active = max response below about -50%; inconclusive = no clear call, values can overlap the other calls
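Cells expressing the human receptor were seeded at 1500 cells/well, incubated overnight at 37 degrees C in 5% CO2, then exposed to library compounds with dopamine controls for 90 minutes at 37 degrees C before luminescent detection.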
D1 antagonist – Antagonist of Human D 1 Dopamine Receptor: qHTS | HEK293 TREx D1 cells, calcium flux, dopamine EC80; stronger effect = lower value | activity change, negative = inhibition, % at 10 µM | actives 3.2% (n = 360,000) | AID 504652, 2011; in the data active = activity change below about -30%
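Compound effects on dopamine-evoked calcium signalling were measured in tetracycline-induced HEK293 Trex D1 cells. Dopamine at EC80 followed a 180 s compound pre-read, and fluorescence was tracked kinetically for 180 s more.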
D3 ag – qHTS of D3 Dopamine Receptor Agonist: qHTS; actives 0.58% (n = 410,000); D3R DiscoveRx beta-arrestin cells, luminescence, 90 min; max activation, %; AID 652048, 2013; in the data active = max activation above about 30%
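Agonist-mode cell screen: cells plated at 1500/well and incubated overnight at 37 °C, then exposed to library compounds for 90 min at 37 °C. Detection reagent was added for 30–60 min at room temperature, and luminescence was read.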
D1 PAM – Potentiators of Human D1 Dopamine Receptor: qHTS; D(1A) dopamine receptor (Homo sapiens), P21728; HEK293 TREx D1 cells, calcium flux, dopamine EC20 potentiation; potentiation, % at 10 µM; actives 0.036% (n = 360,000); in the data active = potentiation above about 30%
Numbers stand for hits; - = inactive; ? = inconclusive; . = no result shown.

SMILES	D1 agonist	DRD3 antagonist	D1 antagonist	D3 ag	D1 PAM
O=C(/C=C/c1ccccc1)Nc1nc2n(n1)C(c1ccc(F)cc1)C=C(c1ccccc1)N2 (centres undefined)	-	.	-	-	-
Cc1ccc(C(OCC(O)CNC(C)c2ccccc2)c2ccccc2)cc1 (centres undefined)	-	-	-38	-	-
CC(=O)Nc1c(C)nn(-c2ccccc2)c1N1CCC(C(=O)Nc2cc(F)ccc2F)CC1	-	.	-	-	-
Cc1ccc(-c2nc(C)sc2CC(=O)NCc2ccco2)cc1	-	-	-	-	-
Cn1cc(CN2CCC(C(O)c3cccs3)CC2)c(-c2cccc(Cl)c2)n1 (centres undefined)	41	-	-	-	-
CN1/C(=C\C=N\O)C(C)(C)c2ccccc21	-	-	-	-	-
NC(=O)c1ccsc1NC(=O)CN1C(=O)NC2(CCCCC2)C1=O	-	-	-	-	-
CC(=O)c1ccc(NC(=O)N2CCN(c3ccc(C)cc3)C(C)C2)cc1 (centres undefined)	-	-	-	-	-
CCOC(=O)Nc1ccc(NCc2ccc(F)cc2)nc1N	47.5	-	-	-	-
Nc1sc(-c2ccccc2)cc1C(=O)N1CCNCC1	.	-54.1	.	-	.
CC1=C(C(=O)OC2CCCCC2)C(c2ccc(C)o2)C2=C(CCCC2=O)N1 (centres undefined)	-	-50	-	-	-
CCOc1ccc(C2OC(=O)Cc3cc(OC)c(OC)cc32)cc1 (centres undefined)	-	-	-31	-	-
COCC(C)N1CCC(Oc2ccc(C(=O)N3CCCC3)cc2)CC1 (centres undefined)	-	-	-	-	-
Fc1ccccc1CSc1nnnn1-c1ccc2c(c1)OCO2	-	-	-35.3	-	-
OC(COc1cccc2ccccc12)CN1CCN(c2ccc(Cl)cc2)CC1 (centres undefined)	-	-	-	-	-
COC(=O)c1cc(NC(=O)c2ccc(OC)cc2)c(=O)oc1C	-	-	-	-	-
Cc1ccc(C)c(S(=O)(=O)Nc2ccc(C(=O)NCC(c3ccco3)N(C)C)cc2)c1 (centres undefined)	-	-52.9	-	-	-
CCCCc1n[nH]c2c1/C(=N/OCC)CC(C)(C)C2	62	-	-	-	35
COc1cc(OC)c(OC)cc1CN1CCc2nc(Nc3ccc4c(c3)OCCO4)ncc2C1	-	.	-	-	-
COc1cc(/C=C/CN2CCC(C(=O)NC(c3ccc(F)cc3)c3ccc4ccccc4n3)CC2)ccc1OC(C)=O (centres undefined)	.	-110.4	.	-	.
COCCOc1cc(Nc2nnc(C(F)(F)F)s2)c(Cl)cc1Cl	-	-64	-	-	-
CCN(CC)C(=O)c1ccc(-c2nnc(Nc3ccc(O)cc3)c3ccccc23)cc1	-	-	-	-	43
COc1ccc2[nH]c3c(c2c1)CCN1C(=O)C(CC(=O)NCCN2CCOCC2)C[C@H](C(=O)N2CCCCC2)[C@@]31CCc1ccccc1 (some centres undefined)	.	-	.	30.3	.
Cc1ccc2c(c1)c(C1=c3ccccc3=NC1=O)c(O)n2C	-	-80	-	-	-
Oc1cccc2ccc(/C=C/c3c(F)cccc3Cl)nc12	-	?	-	-	-
SMILES	D1 agonist	DRD3 antagonist	D1 antagonist	D3 ag	D1 PAM
CCOC(=O)/C=C/S(=O)(=O)c1ccc(NC(C)=O)cc1	-	-76	-	-	-
O=C(Nc1nnc([C@@H]2O[C@H](CO)[C@@H](O)[C@H]2O)s1)Nc1ccccc1C(F)(F)F	.	-	.	-	.
Nn1c(Cc2cccc3ccccc23)nnc1SCCOc1ccc(F)cc1	-	-	-98.4	-	-
CCOC(=O)C1(N(CC)CC)Sc2cc(C)ccc2NC1=O (centres undefined)	-	-	-	-	-
COc1ccccc1N1CCN(CCC(=O)Nc2cccc(F)c2)CC1	-	-111	-	-	-
O=C(O)C1(C(=O)O)CCCC1	.	-	.	-	.
COc1ccnc(CSC(N)=Nc2ccccc2OC)c1	-	-75	-	-	-
N#C/C(=C(/O)COC(=O)c1ccc2c(c1)OCCO2)c1nc2ccccc2[nH]1	-	-62	-	-	-
COc1ccccc1N1CCN(CCCCOc2ccc(C)cc2C)CC1	-	-86	-	-	-
COc1ccccc1-c1cc(C(=O)N2CCc3ccccc3C2)c2ccccc2n1	-	.	-86	.	-
CCOc1cc2[nH]c(=S)n(CCCN3CCOCC3)c(=O)c2cc1OCC	-	-71	-	-	-
Cc1cc(=O)oc2c3c(cc(OCC(=O)NCc4ccncc4)c12)OC(C)(C)CC3	-	-	-	-	-
Cc1ccc(NC(=O)CCN2C(=O)c3cccc4cccc(c34)C2=O)cc1	-	-	-33	-	-
CCCCn1c(SCc2ccccc2C)nc2ccsc2c1=O	-	.	-	-	-
C[C@H]1CN([C@@H](C)CO)C(=O)CCCn2nncc2CO[C@@H]1CN(C)S(=O)(=O)c1ccc(Oc2ccccc2)nc1	.	-	.	-	.
COc1ccc(C2C(C(=O)Nc3cc(OC)c(OC)c(OC)c3)c3ccccc3C(=O)N2C)cc1OC (centres undefined)	-	-	-	-	-
CC(OC(=O)Cc1ccccc1F)C(=O)Nc1ccc(Cl)cn1 (centres undefined)	-	-	-	-	-
CCN(CC)CCN1C(=O)/C(=C\c2ccc(Cl)c([N+](=O)[O-])c2)SC1=Nc1ccc(OC)cc1	-	-101.9	-	-	-
O=[N+]([O-])c1ccc(OCCCCCN2CCOCC2)cc1	-	-	-	-	-
Cc1c(C(=O)O)oc2ccc(S(=O)(=O)N3CCCC3)cc12	-	-	-	-	-
CC(C)c1ccccc1NC(=O)CNCCc1ccc(C(F)(F)F)cc1	35.6	-	-	-	-
COc1ccc(NC(=O)c2cc(-c3cc(Cl)ccc3OC)n[nH]2)cc1OC	.	-	.	-	.
Cc1cccc(N=C2NC(=O)/C(=C3/C(=O)N(C)c4ccccc43)S2)c1C	-	-93	-	-	-
COCCN1C(=O)N(c2cccc(C)c2)C(=O)C1CC(=O)Nc1ccc(OC)cc1 (centres undefined)	-	-	-	-	-
O=C(NC(c1ccc(Cl)cc1)c1cnccn1)C1CCN(Cc2cccc(C(F)(F)F)c2)CC1 (centres undefined)	.	?	.	-	.
SMILES	D1 agonist	DRD3 antagonist	D1 antagonist	D3 ag	D1 PAM
O=C(c1ccc(OC2CCN(CCc3ccccc3)CC2)cc1)N1CCC[C@H]1CO	-	-	-78.5	-	-
O=C(Nc1ccccc1)OCC1CCCN2CCCCC12 (centres undefined)	-	-52.7	-	-	-
Cc1cccc(N2CCN(S(=O)(=O)c3ccc4c(c3)CCN4C(=O)CCC(=O)O)CC2)c1C	-	-	-	-	-
O=c1c2cc(F)ccc2[nH]c(=S)n1CCCN1CCOCC1	-	-	-	-	-
COc1ccc(-c2cc(=O)c3cc(O)ccc3o2)cc1	-	-	-33.6	-	-
CC(C)(C)c1ccc(S(=O)(=O)NC(Cc2ccccc2)C(=O)O)cc1 (centres undefined)	-	-	-32.5	-	-
